Screening results (PubChem)
tim23-1 inh = inhibits growth of tim23-1 mutant yeast. AID 463212. 330,000 tested, 1.3% active. S. cerevisiae tim23-1 growth, BacTiter-Glo luminescence, 24 h. inhibition, % at 20 µM;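 active = growth inhibition of the mutant yeast at or above 50%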;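 also: temperature-sensitive mutant grown at 25 °C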
tim10-1 inh = inhibits growth of tim10-1 mutant yeast. S. cerevisiae tim10-1 ts strain growth, BacTiter-Glo, 24 h. inhibition, % at 20 µM. 330,000 tested, 2.2% active;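 active = inhibition of at least 40%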;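 also: mutant grown at 25 °C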
TIM10 inh = growth inhibitors of TIM10 yeast strain. 330,000 tested, 1.4% active. S. cerevisiae TIM10 strain growth, BacTiter-Glo luminescence, 24 h. AID 463195. inhibition, % at 10 µM;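 active = inhibition of 40% or more at the single tested concentration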;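 also: wild-type TIM10 isogenic control strain grown at permissive 25 °C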
NLRP3 yeast inh = NALP3 inhibition in yeast. Yeast reconstituted NLRP3/ASC/caspase-1, beta-gal luminescence, 24 h. inhibition, % at 10 µM. 330,000 tested, 0.39% active;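 active = inhibition of 50% or more; inactive = inhibition below 50%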
NALP1 inh = blocks the NALP1 inflammasome reconstituted in yeast. AID 2071. inhibition, % at 10 µM. S. cerevisiae NALP1/ASC/caspase-1 growth, X-gal OD620, 72 h. 280,000 tested, 0.61% active; in the data active = inhibition mostly above about 24%, no sharp cut-off; inactive = mostly below about 32%
Of the large screens only hits and unclear results are named; the others gave an inactive call. Sampled rows, rich in hits. Any-hit rate of the full collection: about 4.1%.

CCCN(CCC)C(=O)c1oc2ccccc2c1NC(=O)Cc1cccc(OC)c1	none
COc1ccc(C(=O)NC(=S)NCc2ccco2)cc1	none (no result: NALP1 inh)
COc1cccc(C(=O)N(Cc2ccco2)c2c(N)n(Cc3ccccc3)c(=O)[nH]c2=O)c1	none (no result: NALP1 inh)
Nc1c(Cl)ncnc1N/N=C/c1ccccn1	NALP1 inh 93.8 (no result: tim23-1 inh, tim10-1 inh, TIM10 inh, NLRP3 yeast inh)
CSc1cccc(NC(=S)NC(=O)CCc2ccccc2)c1	none
CC(C)c1ccc(NC(=O)C2CCN(C(=O)[C@@H]3Cc4ccccc4CN3)CC2)cc1	NALP1 inh 32
O=C(CNc1ccccc1)Nc1ccc(F)cc1	NALP1 inh 28
CCc1cc2c(NCC(=O)O)ncnc2s1	NALP1 inh 39
CCCCC(=O)NC(c1ccco1)c1cc(Cl)c2cccnc2c1O (stereo not given)	none
c1csc(CSc2nc3ccccc3s2)c1	none
CCn1c(SCC(=O)Nc2cc(C)on2)nnc1-c1ccco1	NALP1 inh 39
CC1CCc2sc(C(=O)N(C)CC(=O)Nc3ccc(N4CCOCC4)cc3)cc2C1 (stereo not given)	none
OCC#CCSc1nnc(-c2ccncc2)o1	NALP1 inh 31
O=C(O)COc1ccc(/C=N/NC(=O)Cc2ccc(Cl)cc2)cc1	none
CCOc1ccc(Cl)cc1S(=O)(=O)n1cnc2cc(C)c(C)cc21	NALP1 inh 41
Cc1c(O)nc(SCC(=O)Nc2nccs2)n(-c2ccccc2F)c1=O	NALP1 inh 41
N#CCC(=O)N/N=C/c1cn(Cc2ccccc2C#N)c2ccccc12	none
COc1cccc(NC(=O)C23CCC(C)(C(=O)O2)C3(C)C)c1 (stereo not given)	NALP1 inh 39
CCOC(=O)C1CCN(S(=O)(=O)c2ccc3c(c2)CCN3C(C)=O)CC1	none
CCCCN(CC)CCNC(=O)c1cc2cc3ccc(Cl)cc3nc2o1	none
Clc1ccc2c(N/N=C/c3ccc(Br)cc3)ccnc2c1	NALP1 inh 54 (no result: tim23-1 inh, tim10-1 inh, TIM10 inh, NLRP3 yeast inh)
Cc1ccc(-n2c3c(c(=O)[nH]c2=S)C(C(F)(F)F)(C(F)(F)F)NC(=O)N3)cc1	NALP1 inh 41
Cc1ccc(CC(=O)O/N=C(\N)c2cccc([N+](=O)[O-])c2)cc1	none
COc1cc([N+](=O)[O-])ccc1NC(=O)CCCOc1cccc(C)c1	none
CC(=O)C1=C(C)Nc2ncnn2C1c1ccc(Cl)cc1Cl (stereo not given)	none
CCCOc1cccc(-c2cc(C(=O)N/N=C/c3ccccn3)c3ccccc3n2)c1	none
O=C(CSc1nc(O)c(Cc2ccccc2)c(=O)n1-c1ccccc1)N1CCOCC1	NALP1 inh 40.3
O=C(O)CCn1c(-c2ccccc2)cc2ccccc21	NALP1 inh 34.5
Cc1ccc(C(=O)OCC(=O)NCc2ccco2)cc1	NALP1 inh 40.9
CN(C)CCCNc1cc(-c2ccccc2)nc2cc(-c3cccc(F)c3)nn12	NALP1 inh 25.8
O=C(COCC(=O)Nc1cccc(C(F)(F)F)c1)Nc1cccc(C(F)(F)F)c1	NALP1 inh 38
CCSc1nnc(-c2c[nH]c3ccccc23)o1	NALP1 inh 36.8
Cc1ccc(S(=O)(=O)N(C)CC(=O)N2CCCCCCC2)cc1	none (no result: NALP1 inh)
CC1CCN(CCCOc2ccc(Cl)cc2Br)CC1	none
Cc1ccc(N2C(=O)CC(Sc3ccccc3C(=O)O)C2=O)cc1 (stereo not given)	NALP1 inh 63
Cc1ccccc1C(C(=O)NC1CCCCC1)N(C(=O)CNC(=O)c1ccco1)c1cccnc1 (stereo not given)	none
CCOC(=O)C1C(c2ccc(O)c(OC)c2)NC(=O)NC1(O)C(F)(F)F (stereo not given)	NALP1 inh 34
CCCn1ncc(C(=O)NC2CCCN(Cc3ccc(Cl)cc3)C2)c1C (stereo not given)	none
COc1ccc(C(=O)COC(=O)c2cc(S(=O)(=O)NCc3ccccc3)ccc2O)cc1	none
O=C(COc1ccc(Cl)cc1Cl)NC(=O)NC1CCCC1	none (no result: NALP1 inh)
COc1ccccc1NC(=O)Cn1ncc2c1-c1ccccc1OC2	none
CCOc1ccc(-n2c(C)nc3cc(C(=O)NCCCN4CCOCC4)ccc32)cc1	NALP1 inh 26
CCC(C)N1CCC(Oc2ccc(C(=O)NCc3ccccn3)cc2)CC1 (stereo not given)	none
CC(C)(C)c1nc2c(C#N)c(-c3ccc(Cl)cc3)ccn2n1	NALP1 inh 38
COc1ccc(CNC(=O)N[C@H](C(=O)O)C(C)C)cc1OC	none (no result: NALP1 inh)
COc1ccc(C(OC(=O)c2ccco2)C(=O)NC2CCCC2)cc1OC (stereo not given)	none
Cc1cccc(NS(=O)(=O)c2ccc3c(c2)NC(=O)CC(=O)N3)c1	none
COc1cc(C)c(S(=O)(=O)n2ccc(C)n2)cc1C	none
CC1(C)COC(/C=C/c2ccc([N+](=O)[O-])cc2)=N1	NALP1 inh 88.6 (no result: tim23-1 inh, tim10-1 inh, TIM10 inh, NLRP3 yeast inh)
O=C(COC(=O)/C=C/c1cccs1)Nc1nc(-c2ccccc2)cs1	NALP1 inh 63
CN(c1ccccc1)S(=O)(=O)c1cccc(C(=O)OCC(=O)NCc2ccco2)c1	NALP1 inh 24.0
Cc1cc(C)cc(N(CC(=O)NCC2CCCO2)C(=O)CN2C(=O)COc3ccccc32)c1 (stereo not given)	NALP1 inh 23
Cc1ccccc1/C=N/Nc1ccnc2cc(Cl)ccc12	NALP1 inh 51 (no result: tim23-1 inh, tim10-1 inh, TIM10 inh, NLRP3 yeast inh)
CSc1ccccc1OCc1cc(C(=O)N2CCSCC2)no1	none
COc1ccccc1NC(=O)CN1CCN(CC(=O)Nc2ccc(Cl)c(C(F)(F)F)c2)CC1	none (no result: tim23-1 inh, tim10-1 inh, TIM10 inh, NLRP3 yeast inh)
CC(OC(=O)/C=C/c1ccc2ccccc2n1)C(=O)Nc1ccc(S(N)(=O)=O)cc1 (stereo not given)	none (no result: NALP1 inh)
COc1cccc(NC(=O)COC(=O)Cc2ccc(Cl)cc2)c1	NALP1 inh 30
COc1cccc(C(=O)Oc2ccc(N3C(=O)CCC3=O)c(C)c2)c1	NALP1 inh 35
CNNC(=S)Nc1cccc(C(F)(F)F)c1	none
Cn1nc(-c2ccccc2)cc1NC(=O)c1ccc(Cl)cc1	none (no result: NALP1 inh)
CC(=O)c1cccc(NC(=O)C2CCCCC2)c1	none
O=C(Oc1ccccc1)c1cccc(N2C(=O)CCC2=O)c1	none
NCCCNc1nc(N)c([N+](=O)[O-])c(NC2CCCCC2)n1	none
Oc1ccc(-c2nnc(Nc3cccc(O)c3)c3ccccc23)cc1	NALP1 inh 44
Cc1ccc(S(=O)(=O)N2CCOCC2)cc1NC(=O)COC(=O)c1cc(=O)c2ccccc2o1	none
O=C1CC(N2CCC(c3nc4ccccc4[nH]3)CC2)C(=O)N1c1ccccc1F (stereo not given)	NALP1 inh 32
C=CCOn1c(=O)c(-c2cc3ccccc3o2)[n+]([O-])c2ccccc21	NALP1 inh 28
CCc1ccc(NC2=NCC(c3ccccc3)S2)cc1 (stereo not given)	NALP1 inh 35
O=C1C=CC(=O)N1CCCCCCN1C(=O)C=CC1=O	NALP1 inh 111.6 (no result: tim23-1 inh, tim10-1 inh, TIM10 inh, NLRP3 yeast inh)
O=C(NC(=S)NCc1ccccc1)c1ccccc1Br	none
CCOC(=O)C1CCN(C(C(=O)NC2CCCC2)c2ccc(C)cc2)CC1 (stereo not given)	NALP1 inh 36
